Reference: PubChem BioAssay AID1159580 (chemical genetic matrix, 2015)
The whole screen tested about 5,500 compounds, of which about 2,000 (36%) were called active. Roughly 18% stayed inconclusive and do not appear here. No stated cut-off is given here; in the data, active means normalized growth mostly below about 0.91 (no sharp cut-off); inconclusive means no clear call, values can overlap the other calls; inactive means mostly above about 0.92. Some of the results follow.

Assay: chemical genetic growth profiling, strain panel (AID 1159580);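 further: tested at 20 µM; growth read once vehicle control cultures reached saturation at 30 °C; 1 = growth at the plate median or of vehicle wells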
Settings: S. cerevisiae deletion strains, growth OD

Measured: normalized growth

Cc1ncc(CSSCc2cnc(C)c(O)c2CO)c(CO)c1O
inactive: locus YHR030C, strain SLT2, stronger effect = lower value 1.01 | locus YHR079C, strain IRE1, stronger effect = lower value 1.01 | locus YJL095W, strain BCK1, stronger effect = lower value 0.995 | locus YJR066W, strain TOR1, stronger effect = lower value 0.945 | locus YLR113W, strain HOG1, stronger effect = lower value 0.983 | locus YNL183C, strain NPR1, stronger effect = lower value 0.948 | locus YOR231W, strain MKK1, stronger effect = lower value 1.01 | locus YPL256C, strain CLN2, stronger effect = lower value 1.01
